Each structure is given as a SMILES string. Records with an inconclusive call do not appear. The source made the active and inactive calls. Unless noted, calls follow the shape of the dose curve; as a rule, active = well fitted curve in the direction sought with a large enough effect; inconclusive = small, poorly fitted or top-dose-only effect, or another doubt; inactive = no such curve, though single readings can be large; an effect the other way counts as inactive or inconclusive.

The nature of assay [1]: High-throughput drug toxicity screening in the BPDCN cell line Gen2.2 (AID 1224824; call rule not given here;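 also: cells exposed to compounds for 48 h before reading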). Conditions: Gen2.2 BPDCN cells; at 45.8 µM (top of the series). The method in brief:
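CellTiter-Glo luminescence after 48 h compound exposure of Gen2.2 cells; percent activity set with DMSO as 100% and bortezomib (9.2 uM final) as 0%. Cells seeded at 500 per well, RPMI + 10% FBS, 37 °C.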

Assay [2] can be described thus: High-throughput drug toxicity screening in the BPDCN cell line Cal-1 (AID 1224825; call rule not given here). As to conditions: Cal-1 BPDCN cell viability, qHTS; at 45.8 µM (top of the series). The method in brief:
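Viability of the BPDCN line Cal-1 is measured as ATP-based luminescence (CellTiter-Glo) following 48 h incubation with compounds. Percent activity uses DMSO-treated wells as 100% and 9.2 uM bortezomib as 0%.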

Assay [3] in a line: qHTS assay for measurement of the activity of small molecule inhibitors on Zika virus induced Caspase-3 activity in human iPSC derived neural progenitor cells (hNPCs) (AID 1224857). Also: % of control where 0% means no effect; nearly all actives have a fitted effect of over 65% in size. The method in brief:
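Values are percent inhibition of virus-induced caspase-3/7 signal, scaled between uninfected cells and ZIKV-infected cells. Infection used 2 FFU/cell for 6 h after 1 h compound exposure.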

The nature of assay [4]: qHTS assay for measurement of the activity of small molecule inhibitors on Zika virus induced Caspase-3 activity in human astrocytoma cells (AID 1224859).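 Also: plate controls were ZIKV-infected untreated cells for no effect and uninfected cells for full effect.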 The method in brief:
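Compound added 1 h pre-infection; ZIKV 2 FFU/cell on SNB-19 cells, 6 h, 37 C/5% CO2. Caspase-Glo 3/7 luminescence; values as % inhibition of ZIKV-induced caspase activity.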

The nature of assay [5]: qHTS Screen of the MIPE 4.0 Collection Against Ewings Sarcoma (RDES) (AID 1259252). Also: nearly all actives have a fitted effect of over 35% in size. Also: potency is read from the fitted curve at half-maximal effect. The method in brief: (§1)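 Compound titrations go onto adherent log-phase cells 4 h after seeding, incubate 48 h at 37C, then CellTiter-Glo luminescence reports viability relative to DMSO and cell-free controls.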
A short description of assay [6]: qHTS Screen of the MIPE 4.0 Collection Against Ewings Sarcoma (TC71) (AID 1259253). Also: nearly all actives have a fitted effect of over 40% in size. Also: potency is read from the fitted curve at half-maximal effect. The method in brief: as §1
A short description of assay [7]: qHTS Screen of the MIPE 4.0 Collection Against Ewings Sarcoma (EW8) (AID 1259255). Also: nearly all actives have a fitted effect of over 35% in size. Also: potency is read from the fitted curve at half-maximal effect.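 As to viability: 100% = DMSO-treated cells and 0% = medium-only wells without cells.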 The method in brief: as §1
Assay [8] is described as follows: qHTS Screen of the MIPE 4.0 Collection Against Ewings Sarcoma (TC32) (AID 1259256). Also: nearly all actives have a fitted effect of over 45% in size. Also: potency is read from the fitted curve at half-maximal effect. The method in brief: as §1
Assay [9] is described as follows: P-glycoprotein substrates identified in KB-8-5-11 adenocarcinoma cell line, qHTS therapeutic library screen (AID 1346987). Also: nearly all actives have a fitted effect of over 65% in size. Also: potency is read from the fitted curve at half-maximal effect. The method in brief: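 Luminescence from CellTiter-Glo, read 5 min after addition, quantified survival of KB-8-5-11 (P-gp-overexpressing) cells exposed to compounds for 72 h. AC50 was derived from concentration-response curves.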
Assay [10] can be described thus: Immunotoxin (SS1P) sensitization/mitigation study. Vehicle arm (DMEM) (AID 1159513; call rule not given here; also: potency is read from the fitted curve at half-maximal effect).
A short description of assay [11]: P-glycoprotein substrates identified in KB-3-1 adenocarcinoma cell line, qHTS therapeutic library screen (AID 1346986). Also: nearly all actives have a fitted effect of over 60% in size. The method in brief:
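72 h cell-killing screen, 500 cells/well, CellTiter-Glo luminescence. Paired lines KB-3-1/KB-8-5-11; P-gp dependence checked by tariquidar co-treatment and HEK-293 MDR-19 versus empty-vector cells.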

Assay [12] in a line: qHTS assay to identify small molecule inhibitors of chordoma cells - UCH-1 (AID 1259355). Also: % is scaled to controls: 0 for no effect and ±100 for the full control effect; nearly all actives have a fitted effect of over 55% in size. The method in brief:
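A 48hr growth-inhibition format: each drug tested at 15 concentrations together with added auranofin, camptothecin, doxorubicin, rubitecan and topotecan, with cell viability quantified as CellTiter-Glo luminescence.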

Regarding `CN[C@@H]1Cc2cccc3[nH]c(=O)n(c23)C1`, the cell viability, % of control (lower = more cytotoxic) in [1] was determined as 231%. Moreover, the viability (% of control) in assay [2] stood at 119%. Moreover, the Potency result in [3], in [4], in assay [5], in assay [6], in [7] and in assay [8] was “inactive” in each case. The Potency entry in assay [9] is “inactive”.
As for `COc1cc2c(cc1OC)[C@@H]1C(=O)c3ccc4c(c3O[C@@H]1CO2)C=CC(C)(C)O4`, in assay [10], the Potency is 4.18 µM (active).
Take `Cc1cnc(Nc2ccc(OCCN3CCCC3)cc2)nc1Nc1cccc(S(=O)(=O)NC(C)(C)C)c1`: in assay [10], the Potency entry is “inactive”.
For `Cc1c(N)nc([C@H](CC(N)=O)NC[C@@H](N)C(N)=O)nc1C(=O)N[C@H](C(=O)N[C@@H](C)[C@H](O)[C@@H](C)C(=O)N[C@@H](C(=O)NCCc1nc(-c2nc(C(=O)NCCC[S+](C)C)cs2)cs1)[C@@H](C)O)C(O[C@H]1O[C@H](CO)[C@H](O)[C@@H](O)[C@@H]1O[C@H]1O[C@H](CO)[C@@H](O)[C@H](OC(N)=O)[C@H]1O)c1cnc[nH]1` (some centres undefined), the cell viability, % of control (lower = more cytotoxic) in assay [1] is 132%. Moreover, the viability (% of control) in assay [2] is 16%. In addition, the Potency entry in [3] and in assay [4] was “inactive” throughout. For the same compound, the Potency was 1.05 µM (active) in assay [5], 0.526 µM (active) in [6] and 0.264 µM (active) in assay [7].
In the case of `O=C1CCCC2=C1C(c1[nH]ncc1Cl)N=C(Nc1nc3ccccc3o1)N2` (centres undefined), the Potency entry in [10] was “inactive”.
Regarding `CCOc1ccc(Cc2cc([C@@H]3O[C@H](CO)[C@@H](O)[C@H](O)[C@@H]3O)ccc2Cl)cc1`, the Potency entry in assay [10] was “inactive”.
For `C[C@@H]1[C@H](O)[C@@H](C)C=CC=CCCC=CC=CC=CC=C[C@H](O[C@H]2O[C@@H](C)[C@H](O)[C@@H](N)[C@@H]2O)CC2O[C@](O)(C[C@@H](O)[C@H](O)CC[C@@H](O)C[C@@H](O)C[C@@H](O)CC(=O)O[C@H]1C)C[C@H](O)[C@H]2C(=O)O`, the cell viability, % of control (lower = more cytotoxic) in [1] is 152%. Further, in assay [2], the viability (% of control) is 124%. For the same compound, the Potency entry in assay [3], in assay [4], in assay [5], in assay [6], in assay [7] and in assay [8] was “inactive” in each case. For the same compound, the Potency result in assay [11] and in assay [9] was “inactive” each time.
Regarding `Cc1cc(-c2nnc3n2CCCCC3)c(C)n1-c1ccc(F)cc1`, the Potency in assay [10] is 0.332 µM (active).
`CC(=Cc1csc(C)n1)[C@@H]1C[C@H]2O[C@]2(C)CCC[C@H](C)[C@@H](O)[C@@H](C)C(=O)C(C)(C)[C@@H](O)CC(=O)O1`: the cell viability, % of control (lower = more cytotoxic) in assay [1] came out at 50.2%. Also, the viability (% of control) in assay [2] is 17%. Also, the Potency result in [3], in assay [4], in assay [5], in assay [6], in [7] and in [8] was “inactive” in each case.
Turning to `COc1cc(N2CCC(N3CCN(C)CC3)CC2)ccc1Nc1ncc(Cl)c(Nc2ccccc2S(=O)(=O)C(C)C)n1`, the Potency in assay [10] is 5.26 µM (active).
Regarding `Cc1cccc(-c2[nH]ncc2-c2ccc3ncccc3n2)n1`, in assay [10], the Potency result was “inactive”.
For `O=C(Nc1cc(Cl)cc2c1[nH]c1cnccc12)c1cccnc1`, in assay [10], the Potency is 13.2 µM (active).
On to `NC(=O)c1ccc(I)c([N+](=O)[O-])c1`, for which, in [10], the Potency result was “inactive”.
Turning to `Cc1cc2c(cc1C1(c3ccc(C(=O)O)cn3)CC1)C(C)(C)CCC2(C)C`, the Potency result in assay [10] is “inactive”.
`COc1cc(Nc2ncc3c(n2)-c2ccc(Cl)cc2C(c2c(F)cccc2OC)=NC3)ccc1C(=O)O`: the Potency result in assay [10] is “inactive”.
As for `c1ccc2c(CN3CCNCC3)cccc2c1`, the cell viability, % of control (lower = more cytotoxic) in assay [1] was 112%. For the same compound, in assay [2], the viability (% of control) worked out at 99%. The Potency result in assay [3], in assay [4], in [5], in assay [6], in assay [7] and in [8] was “inactive” throughout. In addition, the Potency entry in [11] and in assay [9] was “inactive” throughout.
Consider `CN(C)[C@@H]1C(=O)C(C(N)=O)=C(O)[C@@]2(O)C(=O)C3=C(O)c4c(O)cccc4[C@@](C)(O)[C@H]3[C@H](O)[C@@H]12`, for which the cell viability, % of control (lower = more cytotoxic) in [1] was 109%. Moreover, in assay [2], the viability (% of control) is 100%. The Potency entry in [3], in assay [4], in assay [5], in assay [6], in assay [7] and in [8] was “inactive” each time. In addition, the Potency result in [12] and in assay [9] was “inactive” in each case.
For the compound `O=C(O)CNC(=O)c1c(O)c2ccccc2n(Cc2ccccc2)c1=O`, the cell viability, % of control (lower = more cytotoxic) in [1] turned out to be 256%. The viability (% of control) in [2] was 132%. Moreover, the Potency entry in assay [3] and in assay [4] was “inactive” throughout. The figures for the Potency in assay [5], in assay [6] and in assay [7] were 14.8 µM (active), 13.2 µM (active) and 16.6 µM (active), respectively.
Consider `Cc1c(C(=O)Nc2cccc(C(F)(F)F)c2)cc(-c2ccccc2)n1CCCN1CCOCC1`, for which the Potency in assay [10] was 23.5 µM (active); in assay [5] it was 13.2 µM (active); in assay [6], 6.62 µM (active); in assay [7], 16.6 µM (active). Further, the viability (% of control) in assay [2] came out at 37.9%. For the same compound, the Potency result in assay [3] and in [4] was “inactive” throughout.
For `COc1ccc(-c2c(-c3ccc(O)cc3O)n[nH]c2C)cc1`, the Potency in [10] is 16.6 µM (active).
As to `CC(=O)O[C@@]12CO[C@H]1C[C@H](O)[C@@]1(C)C(=O)[C@H](O)C3=C(C)[C@@H](O)C[C@@](O)([C@@H](OC(=O)c4ccccc4)[C@@H]21)C3(C)C`, the cell viability, % of control (lower = more cytotoxic) in assay [1] amounted to 42%. For the same compound, in assay [2], the viability (% of control) was found to be 20.6%. Further, the Potency result in [3] and in [4] was “inactive” each time. The results for the Potency in assay [5], in assay [6] and in [7] were 2.35 µM (active), 23.5 µM (active) and 2.35 µM (active), respectively.
Turning to `CC(C)[C@]12O[C@@H]1[C@@H]1O[C@]13[C@]1(O[C@H]1C[C@@H]1C4=C(CC[C@@]13C)C(=O)OC4)[C@H]2O`, the cell viability, % of control (lower = more cytotoxic) in assay [1] amounted to 4.5%. Also, the viability (% of control) in [2] was 2.1%. In addition, the Potency result in assay [3], in [4], in assay [5], in assay [6], in assay [7] and in assay [8] was “inactive” each time. In addition, the Potency in assay [9] is 0.001 µM (active).
On to `CC(C)N(CCNC(=O)CN1CCCC1=O)C(C)C`, for which the cell viability, % of control (lower = more cytotoxic) in assay [1] worked out at 108%. For the same compound, in assay [2], the viability (% of control) is 111%. The Potency result in assay [3], in [4], in assay [5], in [7], in assay [8] and in [11] was “inactive” throughout. In assay [9], the Potency result was “inactive”.
On to `CC[C@@H]1[C@@H](C)O[C@@](O)([C@@H](C)[C@H](O)[C@H](C)[C@H]2OC(=O)C=CC=C[C@@H](C)[C@@H]([C@@H](C)[C@@H](O)[C@H](C)[C@@]3(O)C[C@H](O[C@H]4C[C@H](O)[C@H](O)[C@H](C)O4)[C@H](CC)[C@@H](C)O3)OC(=O)C=CC=C[C@@H]2C)C[C@H]1O[C@H]1C[C@H](O)[C@H](O)[C@H](C)O1`, for which the cell viability, % of control (lower = more cytotoxic) in assay [1] worked out at 11.5%. In addition, in assay [2], the viability (% of control) was 3.46%. Moreover, the Potency result in assay [3] and in [4] was “inactive” throughout. For the same compound, the Potency in [5] is 0.662 µM (active); in assay [6], 0.59 µM (active); in [7], 0.59 µM (active); in assay [8] it was 0.662 µM (active); in [9], 3.32 µM (active).
For `CC(C)(O)C=CC(=O)[C@](C)(O)[C@H]1[C@H](O)C[C@]2(C)[C@@H]3CC=C4[C@@H](C=C(O)C(=O)C4(C)C)[C@]3(C)C(=O)C[C@@]12C`, the cell viability, % of control (lower = more cytotoxic) in assay [1] was 4.04%. Also, in [2], the viability (% of control) was 2.59%. Also, the Potency result in assay [3] and in assay [4] was “inactive” throughout. Moreover, the Potency was 0.59 µM (active) in [5], 0.209 µM (active) in assay [6], 0.118 µM (active) in assay [7] and 0.118 µM (active) in assay [9].
Take `O=S(=O)(F)Cc1ccccc1`: the cell viability, % of control (lower = more cytotoxic) in assay [1] worked out at 76.9%. The viability (% of control) in assay [2] is 97.3%. Moreover, the Potency result in assay [3], in assay [4], in assay [6] and in assay [9] was “inactive” throughout. In addition, the Potency in assay [5] is 0.0418 µM (active).

(Values after PubChem BioAssay (NCATS).)
